Measured values as given in PubChem BioAssay (NCI).
The panel holds about 83,000 compounds, 20% with a hit somewhere; the sample as a whole holds those more often.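 Note: values are percent growth. 100 is the growth of untreated cells, values between 100 and 0 indicate rising inhibition; between -100 and 0 indicates cell death.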 A number with no mark means an inactive call. The source made the active and inactive calls. The calls were made as follows: active = growth percent below 10; inactive = the rest.

Columns and labels:
Test in all cases: NCI-60 one-dose screen, 48 h (100 = growth as untreated, 0 = no growth, -100 = all killed)
Conditions in all cases: 10 µM unless noted
NCI-H23 lung = system: NCI-H23 lung
NCI-H226 lung = system: NCI-H226 lung
NCI-H322M lung = system: NCI-H322M lung
HOP-62 NSCLC = system: HOP-62 NSCLC
NCI-H460 lung = system: NCI-H460 lung
HOP-92 NSCLC = system: HOP-92 NSCLC
NCI-H522 lung = system: NCI-H522 lung
A549/ATCC NSCLC = system: A549/ATCC NSCLC
786-0 renal = system: 786-0 renal
COLO 205 colon = system: COLO 205 colon

For CC1=C2[C@@H](CC1)[C@]1(C)O[C@@](c3ccccc3)(C[C@H]1OC(=O)CO)[C@H]2OC(=O)/C=C/c1ccccc1, the growth (NCI-H23 lung) was 99.3%, the growth (NCI-H226 lung) was 80.8% and the growth (NCI-H322M lung) was 101%. The growth (HOP-62 NSCLC) was 100%, the growth (NCI-H460 lung) was 85.2% and the growth (HOP-92 NSCLC) was 96.2%. The growth (NCI-H522 lung) was 72.3%, the growth (A549/ATCC NSCLC) was 74.4% and the growth (786-0 renal) was 68.7%. The growth (COLO 205 colon) was 110%.
CC1(C)N=C(N)N=C(N)N1c1cccc(CCc2ccccc2)c1 showed a growth (NCI-H23 lung) of 21.7%, a growth (NCI-H226 lung) of 48.1% and a growth (NCI-H322M lung) of 45.8%. For the same compound, the growth (HOP-62 NSCLC) was 45%, the growth (NCI-H460 lung) was 16.1% and the growth (HOP-92 NSCLC) was 63.2%. For the same compound, the growth (NCI-H522 lung) was 21.4%, the growth (A549/ATCC NSCLC) was 24.8% and the growth (786-0 renal) was 30.8%. The growth (COLO 205 colon) was 29.5%.
O=C(N/N=C\c1cccc([N+](=O)[O-])c1)N/N=C/c1cccc([N+](=O)[O-])c1 gave a growth (NCI-H23 lung) of 101%, a growth (NCI-H226 lung) of 92.4% and a growth (NCI-H322M lung) of 104%. It also gave a growth (HOP-62 NSCLC) of 92.9%, a growth (NCI-H460 lung) of 107% and a growth (HOP-92 NSCLC) of 105%. For the same compound, the growth (NCI-H522 lung) was 98.9%, the growth (A549/ATCC NSCLC) was 100% and the growth (786-0 renal) was 111%. It also gave a growth (COLO 205 colon) of 119%.
Compound CN(C)CCCC1(c2ccc(F)cc2)OCc2cc(-c3cc4ccccc4s3)ccc21 (stereo not given) has a growth (NCI-H23 lung) of 76.8%, a growth (NCI-H226 lung) of 67.9% and a growth (NCI-H322M lung) of 56.8%. For the same compound, the growth (HOP-62 NSCLC) was -65.8% (active), the growth (NCI-H460 lung) was -78.1% (active) and the growth (HOP-92 NSCLC) was 26.8%. The growth (NCI-H522 lung) was -9.87% (active), the growth (A549/ATCC NSCLC) was -67.1% (active) and the growth (786-0 renal) was 57.8%. The growth (COLO 205 colon) was -65.6% (active).
With Cn1ccc(=O)nc1 the growth (NCI-H23 lung) was 88.7%, the growth (NCI-H226 lung) was 104% and the growth (NCI-H322M lung) was 82.9%. The growth (HOP-62 NSCLC) was 102%, the growth (NCI-H460 lung) was 38.7% and the growth (HOP-92 NSCLC) was 104%. It also gave a growth (NCI-H522 lung) of 49%, a growth (A549/ATCC NSCLC) of 83.2% and a growth (786-0 renal) of 109%. For the same compound, the growth (COLO 205 colon) was 102%.
Cc1ccc(C=C2C(=O)NC(=O)NC2=O)cc1 showed a growth (NCI-H23 lung) of 102%, a growth (NCI-H226 lung) of 105% and a growth (NCI-H322M lung) of 110%. For the same compound, the growth (HOP-62 NSCLC) was 92.1%, the growth (NCI-H460 lung) was 108% and the growth (HOP-92 NSCLC) was 110%. For the same compound, the growth (NCI-H522 lung) was 85.9%, the growth (A549/ATCC NSCLC) was 87.8% and the growth (786-0 renal) was 107%. For the same compound, the growth (COLO 205 colon) was 98.3%.
Compound Cc1cc2c(cc1C)N(C(=O)CCl)CC(=O)N2 has a growth (NCI-H23 lung) of 55.7%, a growth (NCI-H226 lung) of 33.1% and a growth (NCI-H322M lung) of 95%. For the same compound, the growth (HOP-62 NSCLC) was 73.4%, the growth (NCI-H460 lung) was 88.7% and the growth (HOP-92 NSCLC) was 93.4%. The growth (NCI-H522 lung) was -81.7% (active), the growth (A549/ATCC NSCLC) was 88.1% and the growth (786-0 renal) was 51.2%. The growth (COLO 205 colon) was -95.6% (active).
O=C1c2ccccc2C(=O)C1c1ccc(Br)cc1 was tested, and the growth (NCI-H23 lung) was 81.6%, the growth (NCI-H226 lung) was 103% and the growth (NCI-H322M lung) was 122%. The growth (HOP-62 NSCLC) was 115%, the growth (NCI-H460 lung) was 102% and the growth (HOP-92 NSCLC) was 75.1%. The growth (NCI-H522 lung) was 96.9%, the growth (A549/ATCC NSCLC) was 108% and the growth (786-0 renal) was 93.9%. It also gave a growth (COLO 205 colon) of 113%.
COc1ccc2c(c1)CCc1[nH]nc(-c3cc(OC)c(OC)c(OC)c3)c1-2 gave a growth (NCI-H23 lung) of 12.7%, a growth (NCI-H226 lung) of 41% and a growth (NCI-H322M lung) of 47%. The growth (HOP-62 NSCLC) was 12.9%, the growth (NCI-H460 lung) was 3.92% (active) and the growth (HOP-92 NSCLC) was 32.8%. The growth (NCI-H522 lung) was -22.3% (active), the growth (A549/ATCC NSCLC) was 5.04% (active) and the growth (786-0 renal) was 3.88% (active). For the same compound, the growth (COLO 205 colon) was -64.6% (active).
With COc1ccc(/C=C(/C(=O)n2cnnn2)c2cc(OC)c(OC)c(OC)c2)cc1 the growth (NCI-H23 lung) was 41.8%, the growth (NCI-H226 lung) was 40.7% and the growth (NCI-H322M lung) was 50.8%. The growth (HOP-62 NSCLC) was 25.6%, the growth (NCI-H460 lung) was 12.7% and the growth (HOP-92 NSCLC) was 69.3%. For the same compound, the growth (NCI-H522 lung) was 20.6%, the growth (A549/ATCC NSCLC) was 29% and the growth (786-0 renal) was 35.5%. For the same compound, the growth (COLO 205 colon) was -3.15% (active).
For N#Cc1nc(-c2ccccc2)oc1S(=O)(=O)N1CCN(c2ccc(F)cc2)CC1, the growth (NCI-H23 lung) was 80.8%, the growth (NCI-H226 lung) was 85.7% and the growth (NCI-H322M lung) was 91.6%. The growth (HOP-62 NSCLC) was 112%, the growth (NCI-H460 lung) was 102% and the growth (HOP-92 NSCLC) was 76%. The growth (NCI-H522 lung) was 2.64% (active), the growth (A549/ATCC NSCLC) was 101% and the growth (786-0 renal) was 64.9%. It also gave a growth (COLO 205 colon) of 33.6%.
Compound CCOc1c(OC)cc2c(c1O)C(=O)N[C@@H]1[C@@H](O)[C@@H](O)[C@H](O)C[C@@H]21 has a growth (NCI-H23 lung) of 107%, a growth (NCI-H226 lung) of 99.8% and a growth (NCI-H322M lung) of 103%. The growth (HOP-62 NSCLC) was 98.6%, the growth (NCI-H460 lung) was 112% and the growth (HOP-92 NSCLC) was 85.2%. It also gave a growth (NCI-H522 lung) of 92.3%, a growth (A549/ATCC NSCLC) of 94.7% and a growth (786-0 renal) of 102%. For the same compound, the growth (COLO 205 colon) was 115%.
In the case of CCN1C(=O)N(CC)C2C1N=C(SCc1ccc(Cl)cc1)N2/N=C/C=C/c1ccccc1OC (stereo not given), the growth (NCI-H23 lung) is reported as 78.2%, the growth (NCI-H226 lung) is reported as 75% and the growth (NCI-H322M lung) is reported as 97.1%. For the same compound, the growth (HOP-62 NSCLC) was 70%, the growth (NCI-H460 lung) was 85.6% and the growth (HOP-92 NSCLC) was 50.6%. The growth (NCI-H522 lung) was 34.1%, the growth (A549/ATCC NSCLC) was 53.7% and the growth (786-0 renal) was 86.2%. The growth (COLO 205 colon) was 59.7%.
